This is an account of results in ChEMBL document CHEMBL4513216, “Probing the Open Global Health Chemical Diversity Library for Multistage-Active Starting Points for Next-Generation Antimalarials” (ACS Infect Dis, 2020).

Screen size: about 69,000 compounds; about 8,600 (12%) showed an effect of 50% or more. The full list was thinned out, with strong results kept by preference.

This experiment has as its system Plasmodium berghei. Put plainly: Screen against P. berghei liver stage (PbLuc), transformed with Luciferase, at 10uM. In kind it is functional, HepG2. The conditions noted are these: tested at 10 uM.
For the molecule `Cc1nc2ccccn2c1CC(=O)N[C@@H]1CC[C@@H](N2CCCC2)[C@@H]1O`, the INHIBITION is on record as -6.92%.
Consider `CCN(CC)S(=O)(=O)N1CCC(c2c(C(N)=O)sc3ccccc23)C1` (configuration not stated), for which the INHIBITION is on record as 27.6%.
In the case of `Cc1noc(C)c1CN1CCN(CCN(C)C)c2ncccc2C1`, the INHIBITION is 23.3%.
For the molecule `COCCn1ccc(=O)c(OCC(=O)Nc2ccccc2)c1C`, the INHIBITION is on record as -93.2%.
For `N#CC1(C(=O)N2C[C@H](Nc3ncccn3)[C@@H](C3CC3)C2)CCOCC1` the value was -28.4%; for `CN(Cc1ccn[nH]1)C(=O)CCC(=O)NC1CCCC1`, 31.2%.
For `CC(=O)N[C@H]1CN(S(=O)(=O)N(C)Cc2ccccc2)C[C@@H]1C1CC1` the value was 64.4%.
For `CN1CCN(C(=O)CCc2ccccc2)Cc2cccnc21` the value was -54.5%; for `COc1ccc(OC)c(CNC(=O)N2CCC(n3cncn3)CC2)c1`, 21%; for `O=C1NC2(CCN(CC3CC3)CC2)CC1c1ccccc1` (configuration not stated), 52.6%.
As to `FC(F)COc1ccccc1NCc1nnsc1Cl`, the INHIBITION is 8.9%.
For `O=C(COc1ccc(Cl)cc1)Nc1cnc(N2CCOCC2)nc1` the value was 52.7%; for `CN(C)CCNc1ccc(-c2nc(COc3ccccc3)no2)cn1`, 56.5%.
On to `CC(C)(C)NC(=O)CNc1ncc(Br)cn1`, for which the INHIBITION worked out at 28.8%.
For `CC(Nc1ncnc2c1CCNC2)c1ccc(C(C)(C)C)cc1` (configuration not stated) the value was 65%; for `Cc1noc(C)c1Cc1nc(N(C)C)no1`, 19.9%; for `COCC1CN(C(C)=O)CCN(c2cc(C)ncn2)C1` (configuration not stated), 24.4%.
For `Cc1nn(C)c(C)c1C1CCCN1C(=O)c1cnc2onc(C)c2c1` (configuration not stated) the value was -2.53%.
`COc1ccc(F)c(CN2CCCC(O)(CNCc3ccoc3)C2=O)c1` (configuration not stated): the INHIBITION came to 34.1%.
Turning to `Brc1ccc(NCc2ccc(Cn3ccnc3)cc2)nc1`, the INHIBITION is reported as -51.4%.
For `O=C(C1CC1)N1C[C@H]2CCCN(S(=O)(=O)c3ccc(Cl)s3)[C@H]2C1` the value was 31.3%.
For `O=C(NC1CCCC1)c1cc(Sc2ncccn2)ccn1` the value was -48.4%; for `CCS(=O)(=O)NCCN1CCN(C(C#N)c2ccccc2)CC1` (configuration not stated), 19.4%.
On to `CCCc1nnc(N2CCN(c3ccccc3Cl)CC2)o1`, for which the INHIBITION was determined as -15.3%.
Consider `CNc1ncc(CN2CCCC2c2[nH]ncc2C(=O)N(C)C)cn1` (configuration not stated), for which the INHIBITION was found to be 20.2%.
For `N#Cc1cccc(NC(=O)N2CCC3(CCC(=O)N(C4CC4)C3)CC2)c1`, the INHIBITION was 19.5%.
For `O=C(NCc1ccco1)c1cccc(CN2CCCC2CO)c1` (configuration not stated) the value was 5.58%; for `COCCNC(=O)Cn1ccc2ccc(F)cc21`, 17.1%; for `c1cnc(N2CCC3(CCN(Cc4cccnc4)CC3)CC2)nc1`, 61.4%.
With `CN(Cc1ccccc1F)C(C(N)=O)c1ccccc1` (configuration not stated), the INHIBITION was 50.8%.
In the case of `CSCC(=O)N[C@H]1CC[C@H](Nc2nccc(-c3cccnc3)n2)C1`, the INHIBITION is given as 49.7%.
For the molecule `CCS(=O)(=O)N1CCC2(CCC(N3CCCC3)c3ccccc32)CC1` (configuration not stated), the INHIBITION is on record as 23.1%.
For `O=C(c1ccccc1)N1C[C@@H]2CCCO[C@@H]2[C@H](N2CCOCC2)C1` the value was 49.7%.
Consider `Cc1ccc(CNC(=O)N2CCCC(NS(C)(=O)=O)C2)cc1` (configuration not stated), for which the INHIBITION was 9.64%.
For `Fc1ccc(CN2CCCn3cnc(COCC4CC4)c3C2)cc1` the value was 45.8%; for `CC(NC1(CNC(=O)NC2CC2)CCOCC1)c1ccccc1` (configuration not stated), 43.1%; for `O=C(c1ccc(=O)[nH]n1)N1CCCC1C1CCCC1` (configuration not stated), 18%.
For `c1cnn(CC2CCCCN2Cc2noc(C3CC3)n2)c1` (configuration not stated) the value was -42.65%.
For `CO[C@@H]1CCN(Cc2ccoc2)[C@H]1Cc1ccccc1` the value was 29.5%; for `COc1cc(-c2ccc(F)c3c2OC(CN)C3)cc(OC)c1OC` (configuration not stated), 31.9%.
For the molecule `Cn1cc(C2COC3(CCN(C(=O)c4ccn(C)n4)CC3)C2)cn1` (configuration not stated), the INHIBITION came out at 41.6%.
Take `OCCN1CCCC(c2nccnc2Oc2ccccc2)C1` (configuration not stated): the INHIBITION was -3.31%.
For `Cc1cccc(S(=O)(=O)N2CCC3(CC2)CC(N(C)C)CO3)c1` (configuration not stated) the value was 72%; for `COCC(=O)N1Cc2nccn2CC(COc2cccnc2)C1` (configuration not stated), 29.3%; for `Cc1ccc(C(NC(=O)CCCN2CCCCC2)C(=O)O)cc1` (configuration not stated), -18.9%.
For `Cc1noc(C2CCN(C(=O)c3cc(Cl)c(Cl)n3C)CC2)n1` the value was 16.6%.
For `c1cnc(N2CCC3(CCN(CC4CCOC4)C3)CC2)nc1` (configuration not stated) the value was 34.7%; for `CN1CCC2(CC1)CC(NC(=O)c1csnn1)c1ccccc1O2` (configuration not stated), 59.3%.
Turning to `Cc1noc(C)c1C1CCCN1C(=O)CN1CC2(CCNCC2)OC1=O` (configuration not stated), the INHIBITION is recorded as 36.8%.
Take `CC(=O)N1CC(C)CN(Cc2ccon2)c2ccccc21` (configuration not stated): the INHIBITION came out at 18%.
In the case of `Cc1ccc(C(=O)NCCSCc2cccs2)cn1`, the INHIBITION is on record as 8.75%.
For `CCc1nc(NC2CCCN(C(=O)c3cccs3)C2)c2cnn(C)c2n1` (configuration not stated) the value was 32.8%.
